Results reported in the supplement of paper PMC10849652.
Of roughly 7,900 targets only a part is listed; those with a hit were picked by preference. About 0.6% of all pairs of compound and target were hits. Unmarked numbers belong to inactive results.

What was measured:
Assay in all cases: log2 fold change, soluble protein after heating vs DMSO (PISA); higher = thermal stabilisation; K562 cells, 10 uM, 30 min; active = over 0.2 and 3.5 SD of the protein, either way, in both replicates (recomputed)
[1] = compound: Cc1ccc(NC(=O)c2ccc(CN3CC[C@H](N(C)C)C3)c(C(F)(F)F)c2)cc1Nc1nccc(-c2cncnc2)n1 [bafetinib]
Summary of the method: (§1)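 K562 cells (2×10^6 cells/mL) were treated with 10 μM compound for 30 min, and aliquots were heated for 3 min over 48°C-58°C. Pooled aliquots were extracted in PBS with 0.5% NP-40 at 4°C, and the supernatant after 21,000xg for 90 min was measured by TMTpro 16plex LC-MS/MS with channel sums equalised. Reported thermal stability, relative to control samples and from duplicates, is a log2 fold change.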

[2] = compound: Cc1cccc(CC(=O)N2CCc3c2ccc(-c2cn(C)c4ncnc(N)c24)c3F)n1
Summary of the method: as §1

[3] = compound: Cc1cn(-c2cc(NC(=O)c3ccc(C)c(Nc4nccc(-c5cccnc5)n4)c3)cc(C(F)(F)F)c2)cn1 [nilotinib]
Summary of the method: as §1

[4] = compound: Cc1nc(Nc2n[nH]c3c2CN(C(=O)N[C@H](CN(C)C)c2ccccc2)C3(C)C)c2sccc2n1
Summary of the method: as §1

[5] = compound: Cc1nc(Nc2ncc(C(=O)Nc3c(C)cccc3Cl)s2)cc(N2CCN(CCO)CC2)n1 [dasatinib]
Summary of the method: as §1

[6] = compound: Cc1ncc(-c2ccnc(Nc3ccc(S(C)(=O)=O)cc3)n2)n1C(C)C
Summary of the method: as §1

[7] = compound: Cn1cc(-c2ccc3c(c2)CCN3C(=O)Cc2cccc(C(F)(F)F)c2)c2c(N)ncnc21
Summary of the method: as §1

[8] = compound: Cn1cc(-c2ccc3nnc(C(F)(F)c4ccc5ncccc5c4)n3n2)cn1
Summary of the method: as §1

[9] = compound: Cn1cncc1[C@@](N)(c1ccc(Cl)cc1)c1ccc2c(c1)c(-c1cccc(Cl)c1)cc(=O)n2C [tipifarnib]
Summary of the method: as §1

[10] = compound: FC(F)(F)c1ccc(/C=C/c2nc(COc3ccc(CCCCn4ccnn4)cc3)co2)cc1 [mubritinib]
Summary of the method: as §1

Chain of UniProt Q15642 (Q15642 whole entry, looked up): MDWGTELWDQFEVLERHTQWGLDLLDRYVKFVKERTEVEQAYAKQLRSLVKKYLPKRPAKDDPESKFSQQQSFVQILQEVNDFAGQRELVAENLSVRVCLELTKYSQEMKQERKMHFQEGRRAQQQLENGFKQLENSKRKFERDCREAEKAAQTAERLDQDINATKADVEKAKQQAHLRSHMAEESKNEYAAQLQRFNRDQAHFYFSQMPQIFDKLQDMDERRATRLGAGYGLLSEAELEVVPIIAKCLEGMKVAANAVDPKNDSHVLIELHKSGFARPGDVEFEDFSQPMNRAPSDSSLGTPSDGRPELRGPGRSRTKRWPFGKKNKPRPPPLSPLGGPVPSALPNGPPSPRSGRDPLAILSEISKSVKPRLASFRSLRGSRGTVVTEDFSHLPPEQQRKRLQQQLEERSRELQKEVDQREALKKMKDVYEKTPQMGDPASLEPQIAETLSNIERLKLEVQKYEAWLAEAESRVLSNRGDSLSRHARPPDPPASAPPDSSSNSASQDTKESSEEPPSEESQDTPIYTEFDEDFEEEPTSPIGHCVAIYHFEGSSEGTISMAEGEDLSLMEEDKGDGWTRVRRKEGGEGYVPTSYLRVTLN
Chain of UniProt Q12768 (Q12768 whole entry, looked up): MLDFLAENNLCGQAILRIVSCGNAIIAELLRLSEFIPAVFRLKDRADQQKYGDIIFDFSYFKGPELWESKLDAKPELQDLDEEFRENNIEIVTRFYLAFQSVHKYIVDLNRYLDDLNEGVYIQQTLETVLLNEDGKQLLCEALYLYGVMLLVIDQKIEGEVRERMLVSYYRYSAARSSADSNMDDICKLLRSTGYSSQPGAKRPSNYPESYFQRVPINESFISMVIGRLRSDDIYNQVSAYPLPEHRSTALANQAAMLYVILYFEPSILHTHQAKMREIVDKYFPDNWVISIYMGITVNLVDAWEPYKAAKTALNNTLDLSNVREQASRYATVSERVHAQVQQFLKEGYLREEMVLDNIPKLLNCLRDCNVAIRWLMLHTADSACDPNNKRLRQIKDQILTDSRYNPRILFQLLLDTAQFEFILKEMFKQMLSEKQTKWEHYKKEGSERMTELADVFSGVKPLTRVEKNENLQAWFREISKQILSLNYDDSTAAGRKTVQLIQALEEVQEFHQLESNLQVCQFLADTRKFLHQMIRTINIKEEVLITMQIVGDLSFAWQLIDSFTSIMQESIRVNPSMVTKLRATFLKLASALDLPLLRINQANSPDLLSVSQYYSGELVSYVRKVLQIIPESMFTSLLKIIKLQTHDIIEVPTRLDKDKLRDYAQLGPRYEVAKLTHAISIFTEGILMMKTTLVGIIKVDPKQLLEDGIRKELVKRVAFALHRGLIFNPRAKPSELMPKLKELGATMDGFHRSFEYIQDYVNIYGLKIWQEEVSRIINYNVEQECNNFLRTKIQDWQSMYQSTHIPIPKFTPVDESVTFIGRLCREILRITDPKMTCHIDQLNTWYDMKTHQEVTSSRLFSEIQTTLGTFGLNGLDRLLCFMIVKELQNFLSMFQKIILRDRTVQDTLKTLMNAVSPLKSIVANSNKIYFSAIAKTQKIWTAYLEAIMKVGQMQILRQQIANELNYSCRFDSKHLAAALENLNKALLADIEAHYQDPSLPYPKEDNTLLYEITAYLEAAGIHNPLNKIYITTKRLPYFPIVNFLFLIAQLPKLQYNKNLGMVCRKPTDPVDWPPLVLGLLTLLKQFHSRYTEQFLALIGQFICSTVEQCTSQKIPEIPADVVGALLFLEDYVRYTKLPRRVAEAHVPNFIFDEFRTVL
Chain of UniProt Q7Z3J2 (Q7Z3J2 whole entry, looked up): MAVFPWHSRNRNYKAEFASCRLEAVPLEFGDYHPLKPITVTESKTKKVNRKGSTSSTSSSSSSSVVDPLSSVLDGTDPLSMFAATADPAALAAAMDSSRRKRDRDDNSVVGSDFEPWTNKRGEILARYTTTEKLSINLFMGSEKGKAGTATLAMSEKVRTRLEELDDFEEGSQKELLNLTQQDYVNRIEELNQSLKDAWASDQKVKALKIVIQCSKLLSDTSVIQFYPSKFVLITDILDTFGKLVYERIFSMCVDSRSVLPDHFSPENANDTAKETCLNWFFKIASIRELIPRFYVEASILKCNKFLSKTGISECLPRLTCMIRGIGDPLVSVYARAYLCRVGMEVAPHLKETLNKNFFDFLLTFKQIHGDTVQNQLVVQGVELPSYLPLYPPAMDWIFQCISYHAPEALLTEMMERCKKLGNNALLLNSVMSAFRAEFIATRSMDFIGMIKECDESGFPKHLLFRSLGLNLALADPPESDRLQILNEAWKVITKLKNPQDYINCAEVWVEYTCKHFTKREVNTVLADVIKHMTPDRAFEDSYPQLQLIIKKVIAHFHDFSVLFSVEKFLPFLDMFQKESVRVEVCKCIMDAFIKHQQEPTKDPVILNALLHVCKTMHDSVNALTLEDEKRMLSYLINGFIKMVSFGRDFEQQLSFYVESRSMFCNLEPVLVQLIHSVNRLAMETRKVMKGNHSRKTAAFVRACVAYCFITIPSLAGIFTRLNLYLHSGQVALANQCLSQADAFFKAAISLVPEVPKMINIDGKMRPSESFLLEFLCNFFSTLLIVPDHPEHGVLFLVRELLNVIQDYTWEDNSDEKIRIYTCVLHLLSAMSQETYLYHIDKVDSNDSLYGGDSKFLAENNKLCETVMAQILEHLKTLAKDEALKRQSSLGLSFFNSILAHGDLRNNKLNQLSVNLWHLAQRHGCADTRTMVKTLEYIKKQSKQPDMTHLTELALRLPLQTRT
Chain of UniProt O75554 (O75554 whole entry, looked up): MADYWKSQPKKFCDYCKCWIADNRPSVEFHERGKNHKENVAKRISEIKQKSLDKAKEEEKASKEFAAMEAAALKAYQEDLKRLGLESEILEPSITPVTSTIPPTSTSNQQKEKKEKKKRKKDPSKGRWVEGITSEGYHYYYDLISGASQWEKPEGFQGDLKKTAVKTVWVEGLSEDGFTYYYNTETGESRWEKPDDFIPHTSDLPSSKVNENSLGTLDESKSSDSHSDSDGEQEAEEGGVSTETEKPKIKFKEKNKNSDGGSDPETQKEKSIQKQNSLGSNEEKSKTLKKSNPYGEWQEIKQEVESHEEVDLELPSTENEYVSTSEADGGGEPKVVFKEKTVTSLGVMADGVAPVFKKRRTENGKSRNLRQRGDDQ
Chain of UniProt O60784 (O60784 whole entry, looked up): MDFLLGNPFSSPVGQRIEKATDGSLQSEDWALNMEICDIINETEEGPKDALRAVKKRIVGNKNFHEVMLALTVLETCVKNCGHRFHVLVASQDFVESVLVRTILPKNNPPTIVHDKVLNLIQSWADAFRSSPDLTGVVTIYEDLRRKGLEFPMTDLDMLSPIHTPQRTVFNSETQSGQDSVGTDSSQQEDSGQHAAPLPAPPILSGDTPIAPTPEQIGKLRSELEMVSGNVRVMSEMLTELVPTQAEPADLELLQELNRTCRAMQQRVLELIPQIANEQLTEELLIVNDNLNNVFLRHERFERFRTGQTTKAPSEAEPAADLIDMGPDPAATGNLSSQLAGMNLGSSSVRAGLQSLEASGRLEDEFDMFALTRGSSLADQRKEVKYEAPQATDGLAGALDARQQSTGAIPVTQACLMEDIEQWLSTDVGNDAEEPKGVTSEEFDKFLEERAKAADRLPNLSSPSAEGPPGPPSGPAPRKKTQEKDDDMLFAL
Chain of UniProt A5PLN9 (A5PLN9 whole entry, looked up): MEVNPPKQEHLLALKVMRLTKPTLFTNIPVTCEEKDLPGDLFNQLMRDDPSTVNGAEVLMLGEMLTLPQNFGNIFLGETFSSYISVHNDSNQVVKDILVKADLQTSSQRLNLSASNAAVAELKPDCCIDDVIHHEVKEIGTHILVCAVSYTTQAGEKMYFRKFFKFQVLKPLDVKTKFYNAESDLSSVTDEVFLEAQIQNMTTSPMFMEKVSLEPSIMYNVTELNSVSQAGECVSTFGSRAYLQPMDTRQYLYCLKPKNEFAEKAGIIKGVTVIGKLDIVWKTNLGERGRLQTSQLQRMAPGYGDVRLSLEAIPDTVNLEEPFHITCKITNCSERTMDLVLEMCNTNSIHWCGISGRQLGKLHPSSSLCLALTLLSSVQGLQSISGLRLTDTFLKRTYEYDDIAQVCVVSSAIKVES
Chain of UniProt Q8NEZ2 (Q8NEZ2 whole entry, looked up): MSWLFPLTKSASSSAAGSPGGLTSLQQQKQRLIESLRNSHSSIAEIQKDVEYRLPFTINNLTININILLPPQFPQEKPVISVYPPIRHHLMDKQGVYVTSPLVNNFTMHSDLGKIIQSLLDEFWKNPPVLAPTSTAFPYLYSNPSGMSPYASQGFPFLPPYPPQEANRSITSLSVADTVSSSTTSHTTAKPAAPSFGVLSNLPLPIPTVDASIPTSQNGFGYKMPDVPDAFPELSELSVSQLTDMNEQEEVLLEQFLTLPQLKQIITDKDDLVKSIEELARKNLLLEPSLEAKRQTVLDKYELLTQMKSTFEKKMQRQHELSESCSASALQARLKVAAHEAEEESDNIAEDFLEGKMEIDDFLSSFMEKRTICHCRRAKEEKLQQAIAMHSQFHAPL
Chain of UniProt Q96K49 (Q96K49 whole entry, looked up): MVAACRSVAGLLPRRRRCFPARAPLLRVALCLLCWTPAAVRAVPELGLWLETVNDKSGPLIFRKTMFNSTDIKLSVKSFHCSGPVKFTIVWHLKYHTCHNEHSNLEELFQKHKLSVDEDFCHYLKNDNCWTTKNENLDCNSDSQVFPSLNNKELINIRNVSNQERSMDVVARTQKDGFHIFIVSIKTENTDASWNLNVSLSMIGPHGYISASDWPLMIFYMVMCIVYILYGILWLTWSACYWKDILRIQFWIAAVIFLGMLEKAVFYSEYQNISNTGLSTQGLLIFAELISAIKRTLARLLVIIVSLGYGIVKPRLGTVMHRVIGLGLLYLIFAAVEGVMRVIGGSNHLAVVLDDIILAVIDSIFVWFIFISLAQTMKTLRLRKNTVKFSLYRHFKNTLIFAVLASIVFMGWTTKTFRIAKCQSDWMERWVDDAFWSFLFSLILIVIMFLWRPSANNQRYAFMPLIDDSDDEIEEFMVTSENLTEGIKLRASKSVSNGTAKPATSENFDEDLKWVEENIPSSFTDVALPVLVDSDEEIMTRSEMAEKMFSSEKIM

Target | log2 fold change [1] | log2 fold change [2] | log2 fold change [3] | log2 fold change [4] | log2 fold change [5] | log2 fold change [6] | log2 fold change [7] | log2 fold change [8] | log2 fold change [9] | log2 fold change [10]
UBE2E3 (UniProt Q969T4) | -0.029 | -0.029 | -0.126 | 0.023 | -0.113 | 0.025 | -0.028 | -0.004 | -0.131 | 0.056
TP53BP1 isoform 2 (UniProt Q12888) | 0.004 | 0.008 | -0.001 | -0.011 | -0.009 | -0.027 | -0.064 | -0.014 | 0.016 | -0.002
TMEM268 isoform 3 (UniProt Q5VZI3) | 0.318 | -0.096 | 0.008 | -0.005 | -0.194 | 0.165 | 0.112 | 0.014 | 0.003 | 0.109
TMEM87B (UniProt Q96K49) | -0.138 | 0.015 | 0.037 | -0.072 | 0.002 | 0.05 | -0.077 | -0.08 | 0.069 | 0.006
VRK1 (UniProt Q99986) | 0.035 | 0.078 | -0.074 | 0.542 (active) | -0.224 | 0.164 | 0.057 | 0.028 | -0.041 | 0.008
TNPO3 (UniProt Q9Y5L0) | -0.057 | 0.041 | -0.052 | -0.123 | -0.103 | -0.028 | -0.001 | -0.014 | -0.121 | 0.061
WDR18 (UniProt Q9BV38) | -0.031 | 0.05 | -0.059 | -0.024 | 0 | -0.048 | 0.029 | -0.016 | -0.018 | 0.022
XPNPEP3 (UniProt Q9NQH7) | -0.06 | 0.008 | -0.034 | 0.027 | 0.021 | -0.041 | 0.092 | -0.031 | -0.065 | 0.02
XRCC5 (UniProt P13010) | 0.083 | 0.07 | -0.12 | -0.405 | -0.118 | -0.243 | 0.105 | 0.123 | -0.082 | -0.014
WDR43 (UniProt Q15061) | -0.041 | -0.052 | -0.013 | 0.033 | 0.015 | 0.102 | -0.022 | 0.013 | 0.005 | -0.024
WBP4 (UniProt O75554) | -0.043 | 0.14 | 0.001 | -0.006 | 0.014 | -0.023 | 0.037 | 0.047 | 0.023 | 0.06
WRB (UniProt O00258) | -0.072 | -0.011 | 0.015 | 0.005 | 0.031 | -0.036 | -0.011 | 0.089 | 0.024 | 0.052
UGGT1 (UniProt Q9NYU2) | -0.005 | -0.007 | -0.015 | 0.016 | -0.007 | -0.036 | -0.017 | -0.001 | -0.026 | -0.043
UBAP2L isoform 5 (UniProt Q14157) | -0.044 | -0.02 | -0.003 | -0.015 | 0.005 | 0.007 | 0.011 | -0.003 | -0.028 | 0.024
TOM1 isoform 2 (UniProt O60784) | -0.122 | 0.026 | -0.055 | -0.104 | -0.034 | 0.116 | -0.015 | -0.012 | 0.022 | -0.033
TOMM20 (UniProt Q15388) | -0.194 | -0.035 | -0.002 | -0.031 | 0.039 | 0.01 | 0.003 | 0.006 | -0.095 | 0.017
TYW1 (UniProt Q9NV66) | -0.003 | 0.033 | -0.107 | -0.005 | 0.015 | 0.04 | -0.001 | -0.085 | -0.041 | -0.075
WASHC5 (UniProt Q12768) | -0.052 | 0.044 | -0.046 | -0.001 | -0.112 | -0.004 | 0.005 | 0.086 | -0.001 | 0.027
WASHC2A (UniProt Q641Q2) | -0.078 | -0.025 | 0.002 | -0.039 | 0.022 | -0.012 | -0.088 | 0.035 | 0.052 | 0.004
UBIAD1 (UniProt Q9Y5Z9) | -0.004 | -0.022 | 0.074 | 0.004 | 0.176 | -0.004 | 0.052 | 0.006 | 0.003 | -0.144
TPM2 (UniProt P07951) | 0.034 | 0.003 | 0.126 | -0.097 | 0.072 | 0.064 | -0.019 | -0.015 | 0.086 | 0.025
WAPL isoform 3 (UniProt Q7Z5K2) | 0 | -0.044 | -0.011 | 0.01 | -0.081 | -0.03 | 0.04 | 0.096 | -0.218 | 0.156
TRAPPC8 (UniProt Q9Y2L5) | -0.037 | 0.044 | -0.055 | -0.04 | -0.133 | 0.059 | 0 | 0.004 | -0.013 | 0.045
VPS37A (UniProt Q8NEZ2) | -0.065 | -0.06 | -0.134 | -0.27 | -0.168 | -0.039 | 0.048 | 0.014 | -0.112 | -0.038
VPS53 isoform 4 (UniProt Q5VIR6) | -0.04 | 0.036 | -0.1 | -0.148 | -0.087 | 0.037 | -0.035 | -0.027 | -0.061 | 0.003
VPS35L (UniProt Q7Z3J2) | 0.006 | -0.008 | -0.201 | 0.101 | -0.056 | -0.123 | -0.152 | 0.009 | -0.002 | 0.02
UBE2J1 (UniProt Q9Y385) | 0.108 | 0.023 | -0.076 | -0.09 | -0.028 | -0.189 | -0.053 | 0.003 | -0.056 | 0.132
TRAPPC13 isoform 5 (UniProt A5PLN9) | 0.11 | 0.149 | -0.019 | 0 | -0.346 (active) | -0.056 | 0.002 | -0.112 | -0.011 | 0.057
TRIP10 (UniProt Q15642) | -0.042 | 0.05 | 0.098 | -0.017 | -0.06 | -0.021 | 0.045 | 0.024 | -0.01 | 0.048
USP7 (UniProt Q93009) | -0.018 | 0.097 | -0.076 | -0.113 | -0.272 | -0.011 | 0.101 | 0.153 | -0.139 | 0.068
